Source: PubChem
Cruzain Triton – cruzain (T. cruzi) inhibition with detergent. P25779. purified cruzain, Z-FR-AMC fluorescence, 0.01% Triton. Potency, µM, most hits filed as inhibitors. 200,000 tested, 0.43% active; note: nearly all actives have a fitted effect of over 40% in size
Target sequence (P25779 123-467 limits assumed): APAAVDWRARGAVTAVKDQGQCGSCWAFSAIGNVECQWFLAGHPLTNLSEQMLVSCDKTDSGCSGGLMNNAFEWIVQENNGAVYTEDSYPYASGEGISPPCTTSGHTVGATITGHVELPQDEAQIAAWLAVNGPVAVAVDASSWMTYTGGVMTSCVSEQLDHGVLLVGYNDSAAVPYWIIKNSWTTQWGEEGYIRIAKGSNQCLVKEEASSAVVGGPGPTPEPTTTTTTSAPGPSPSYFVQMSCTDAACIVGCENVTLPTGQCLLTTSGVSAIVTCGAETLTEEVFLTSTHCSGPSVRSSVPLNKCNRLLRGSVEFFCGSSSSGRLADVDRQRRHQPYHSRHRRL
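Detergent-containing arm of a paired screen for aggregation-based inhibition: 0.01% Triton X-100 present. Cruzain at 1.5 nM cleaved 2 uM Z-FR-AMC at pH 5.5 with 5 mM DTT; AMC fluorescence gain over 60 s measured activity.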
Cruzain inh noDet – cruzain (T. cruzi) inhibition without detergent; AID 1476; P25779; 200,000 tested, 2.3% active; purified cruzain, Z-FR-AMC fluorescence, no detergent; Potency, µM, actives largely listed as inhibitors; note: nearly all actives have a fitted effect of over 40% in size
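Detergent-free condition (0.00005% Triton X-100) in acetate buffer pH 5.5 with DTT. 1.5 nM enzyme and compound were pre-mixed 15 min, then 2 uM Z-FR-AMC substrate added; reaction progress from fluorescence change between first and third reads (60 s).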
Papain counter – counter-screen for cruzain inhibitors: papain inhibition | AID 2161 | 410 tested, 41% active | purified papain, Z-FR-AMC fluorescence cleavage | shares compounds with Cruzain Triton | Potency, µM, usual class: inhibitors; note: nearly all actives have a fitted effect of over 35% in size
Target sequence (P00784 whole entry, looked up): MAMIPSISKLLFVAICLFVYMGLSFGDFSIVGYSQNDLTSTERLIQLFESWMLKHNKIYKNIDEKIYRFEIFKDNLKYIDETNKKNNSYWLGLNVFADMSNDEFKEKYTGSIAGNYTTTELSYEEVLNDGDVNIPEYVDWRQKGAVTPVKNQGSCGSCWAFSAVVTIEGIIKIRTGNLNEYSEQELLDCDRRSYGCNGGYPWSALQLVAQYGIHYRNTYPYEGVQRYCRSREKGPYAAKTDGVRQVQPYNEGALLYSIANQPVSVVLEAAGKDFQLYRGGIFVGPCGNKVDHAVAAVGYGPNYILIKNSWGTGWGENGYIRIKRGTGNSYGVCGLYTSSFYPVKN
Hits are given with their value; 0 = inactive; ? = inconclusive; - = no result given. Only some compounds are listed: those with a hit (about 2.5% of all), similar ones and a draw of the others. Calls come from the whole dose curve; as a rule, active = well fitted curve in the direction sought with a large enough effect; inconclusive = small, poorly fitted or top-dose-only effect, or another doubt; inactive = no such curve, though single readings can be large; an effect the other way counts as inactive or inconclusive.

SMILES | Cruzain Triton | Cruzain inh noDet | Papain counter
CCOc1ccc2c(c1)c(=O)c(C(=O)c1ccc(CC)cc1)cn2CC(=O)Nc1cccc(Cl)c1 | 0 | 0 | -
O=C(O)CNC(=O)c1ccc([N+](=O)[O-])cc1 | 0 | ? | -
CCC(C)NC(=O)c1ccc2nc(-c3ccco3)c(-c3ccco3)nc2c1 (stereo unspecified) | - | - | 16µM
CC(CCO)Nc1nc2c(c(=O)n(C)c(=O)n2C)n1Cc1ccc(Br)cc1 (stereo unspecified) | 0 | 0 | -
COc1nc(N2CCCCCC2)nc(N2CCCCCC2)n1 | 0 | 0 | -
Cc1ccc2[nH]c(=O)c(CN(Cc3ccccc3)Cc3nnnn3Cc3ccco3)cc2c1 | - | - | 0
COc1cccc(-c2nc(NCCN3CCOCC3)c3ccccc3n2)c1 | 0 | 0 | -
CCCCCCCCCCCCC/C=C/[C@@H](O)C(CO)NC(C)=O (stereo partly specified) | 0 | 0 | -
Cn1cc(CC(=O)Nc2cccc(C#N)c2)c2ccccc21 | 0 | 0 | -
O=C(NCCc1nc2ccccc2n1CCOc1ccc2ccccc2c1)C1CCCCC1 | - | - | 0
CCN1CCN(C(=O)c2ccc3c(=O)n(CCC4=CCCCC4)c(=O)[nH]c3c2)CC1 | 0 | 0 | -
Cc1cc(C)cc(OCCCn2c(CCNC(=O)C3CCCCC3)nc3ccccc32)c1 | 2µM | 0 | 25µM
CCn1c2ccc(F)cc2c2nnc(SCCN3CCCCC3)nc21 | 14.1µM | 12.6µM | 25.1µM
Cc1ccc(N=c2c([N+](=O)[O-])nn(-c3ccccc3)n2O)c(C)c1 | 0 | ? | -
C=Cn1ccnc1P(=S)(c1ccc2c(c1)c1ccccc1n2CC)c1nccn1C=C | 0 | ? | 0
O=C(CSC1=NCCN1)c1ccccc1 | 0 | 0 | -
CC(=O)/C(=C\c1ccccc1F)C(=O)c1ccccc1 | 0 | ? | -
Cc1cn2c(=O)cc(COC(=O)c3cccc(NC(=O)COc4ccccc4Cl)c3)nc2s1 | 0 | 0 | -
COc1ccc(C)cc1NS(=O)(=O)c1cc(Br)cc2c1N(C(C)=O)C(C)C2 (stereo unspecified) | 0 | 0 | -
N#CC1=C(N)Oc2c(ccc3ccccc23)C1c1ccsc1 (stereo unspecified) | 0 | 0 | -
CC1=CC(=NOC(=O)/C=C/c2ccccc2)C=C(C)C1=O | 2.2µM | 2.5µM | 10µM
Cc1ccc(C(=O)OCC(=O)c2c[nH]c3ccccc23)cc1 | 0 | ? | -
O=[N+]([O-])c1ccc2c(c1)c(S(=O)(=O)O)cc1nonc12 | 0 | 0 | -
Cc1ccccc1C1CC(=O)Oc2cc(C)c(Br)c(C)c21 (stereo unspecified) | 0 | 0 | -
Cc1ccc(Cn2c(CCNC(=O)c3cccc(C)c3)nc3ccccc32)cc1 | 5µM | 0 | 0
SMILES | Cruzain Triton | Cruzain inh noDet | Papain counter
Cc1c(C(=O)N2CCCC2)oc2c1-c1nn(CC(=O)NCc3ccccc3Br)cc1CC2 | 0 | 0 | -
Nc1ccccc1C(=O)NCc1ccc(Cl)cc1 | 0 | 0 | -
Cc1ccc(NC(=O)COC(=O)/C=C/c2cccs2)cc1 | 0 | 0 | -
Cc1cccc(Oc2nc3ccccn3c(=O)c2/C=C(\C#N)c2nc3ccccc3s2)c1C | 0 | 0 | -
CC(C)OC(=O)[C@@H]1CC[C@H](C)[C@@H](CCCCO)O1 | 0 | 0 | -
O=c1cc(-c2cccc(Br)c2)nc(-c2ccccc2F)o1 | 8.9µM | 10µM | 0
CC(C)(C)C1CCc2c(sc(NC(=O)c3ccco3)c2C(N)=O)C1 (stereo unspecified) | 0 | 0 | -
CC(=O)c1cc(C(=O)Nc2cc(C)cc(C)c2)c2ccccn12 | 0 | ? | -
CC(=O)OCCCNc1cc(SCc2ccco2)c2nonc2c1[N+](=O)[O-] | 0 | 0 | -
CCOc1cccc(-c2nn3c(-c4cc(C)[nH]n4)nnc3s2)c1 | 0 | 0 | 0
CC(C)[C@@H]1NC(=O)c2cc([N+](=O)[O-])cc(I)c2NCC[C@@H](C(N)=O)NC(=O)[C@H](CO)NC1=O | 0 | ? | -
CCc1cccc(NC(=O)C(CC)n2nc(C)c3sc4ccccc4c3c2=O)c1 (stereo unspecified) | 0 | 0 | -
O=C(Cn1c(=O)nc(-c2ccccc2)c2cc(Cl)ccc21)NCCCc1ccccc1 | 0 | 0 | -
S=C(NCc1ccc(Cl)c(Cl)c1)Nc1ccc2c(c1)OCO2 | 0 | 0 | -
Cc1ccc(CN(Cc2cc3cc4c(cc3[nH]c2=O)OCCO4)Cc2nnnn2Cc2ccco2)cc1 | 20µM | 0 | 0
CC(C)(C)c1ccc(C(=O)NCC(=O)OCC(=O)c2ccc3c(c2)-c2ccccc2C3)cc1 | 0 | 25µM | -
CCc1ccc(C(=O)COC(=O)CNC(=O)C2CCCCC2)cc1 | - | - | 0
Cn1c(C(=O)NCCN2CCCCCC2)cc2c(=O)n(C)c3ccccc3c21 | 10µM | 7.9µM | 0
O=[N+]([O-])c1cc(S(=O)(=O)N2CCCC2)ccc1N/N=C/c1cccnc1 | 0 | 0 | -
CCCCNC(=O)Cn1c(SCc2cccc(F)c2)nc2ccncc21 | - | - | 0
CCOC(=O)c1ccc(N2CSC3=C(C#N)C(c4cccs4)CC(=O)N3C2)cc1 (stereo unspecified) | 0 | 0 | 0
CCC(C(=O)NC1CCCCC1)n1c(SCc2cccc(F)c2)nc2ccncc21 (stereo unspecified) | 13µM | ? | 0
CCCOc1ccc(/C=c2\sc3nc(-c4ccco4)nn3c2=O)cc1OCC | 0 | 0 | -
CCn1c(CC(=O)Nc2ccc(C)c(Cl)c2)nnc1SCC(=O)Nc1nc(C)cs1 | 0 | ? | -
O=C1OC(/C=C/c2ccc(Cl)cc2)=NC/1=C/c1ccco1 | 2.5µM | 16µM | 0
SMILES | Cruzain Triton | Cruzain inh noDet | Papain counter
COc1cccc(N2CCN(C(=O)c3c4c(nc5ccccc35)C(=O)N(C3CCCCC3)C4)CC2)c1 | 0 | 0 | -
O=C(Nc1nc2ccccc2s1)c1cc(-c2ccco2)nc2ccccc12 | 0 | 0 | -
CCCCNC(=O)C(CC)n1c(SCc2cccc(F)c2)nc2ccncc21 (stereo unspecified) | - | - | 0
Cc1cccc(N2CCN(c3nc4ccccc4c4nnc(C)n34)CC2)c1C | 0 | 0 | -
CCc1ccc2[nH]c(=O)c(CN(Cc3ccco3)Cc3nnnn3Cc3ccco3)cc2c1 | - | - | 0
CCOc1ccc(CNC(=S)N/N=C/c2cccnc2)cc1 | 0 | 0 | -
COc1ccc(C)cc1S(=O)(=O)NCC(c1ccc(N(C)C)cc1)N1CCc2ccccc21 (stereo unspecified) | 0 | ? | -
CCOC(=O)c1cnc(N(C)C)nc1SC(=N)N | 0 | 0 | -
N#Cc1c(-c2ccccc2)cc(-c2ccco2)c(C#N)c1N | 0 | 0 | 0
CCOC(=O)C1=C(c2ccccc2)NC(=S)NC1c1cccc([N+](=O)[O-])c1 (stereo unspecified) | 0 | 0 | -
O=C(Cc1ccccc1)Nc1ccccc1N1CCN(c2ccccc2)CC1 | 0 | 0 | -
Oc1[nH]c2ccccc2c1N=NC(=S)NCCc1ccccc1 | 0 | 0 | -
COc1cc(C(=O)COC(=O)CNC(=O)C2CCCCC2)cc(OC)c1OC | 2.2µM | 2.5µM | 0
CCCn1c2ccc(F)cc2c2nnc(SCCN(CC)CC)nc21 | 4.47µM | 3.98µM | 25.1µM
O=C(NCCc1nc2ccccc2n1CCCOc1ccc2ccccc2c1)C1CCCCC1 | - | - | 10µM
CCOc1ccc(OCC)c(NC(=O)C2CCCN(S(=O)(=O)c3cc(Br)cc4c3N(C(=O)CC)CC4)C2)c1 (stereo unspecified) | 0 | 0 | -
COc1ccc(C)cc1N(C(=O)c1cccc(F)c1)c1nc2ccccc2s1 | 0 | ? | -
O=C(COC(=O)CNC(=O)C1CCCCC1)NC1CCCC1 | - | - | 31.6µM
O=C(Cc1c(O)c2ccccc2[nH]c1=O)N(Cc1ccccc1)Cc1ccccc1 | 0 | 0 | -
CCC(c1nnnn1Cc1ccccc1)N(Cc1ccccc1)Cc1cc2cc(C)ccc2[nH]c1=O (stereo unspecified) | - | - | 0
